Assay results reported in paper PMC4336329 (PLoS ONE, 2015).
About 14,000 (4.5%) of roughly 310,000 compounds showed an effect of 50% or more. The effect is printed as a negative number. Shown is part of a subset that was picked to be rich in strong results.

Target: human ether-à-go-go-related gene (hERG) potassium channel (human, UniProt Q12809)
Test: primary screen, population patch clamp on CHO cells stably expressing hERG; higher = less effect of the substance
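Note: peak tail current of the secondary pulse compared with the same well before compound.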

Sequence of human ether-à-go-go-related gene (hERG) potassium channel (Q12809 whole entry, looked up): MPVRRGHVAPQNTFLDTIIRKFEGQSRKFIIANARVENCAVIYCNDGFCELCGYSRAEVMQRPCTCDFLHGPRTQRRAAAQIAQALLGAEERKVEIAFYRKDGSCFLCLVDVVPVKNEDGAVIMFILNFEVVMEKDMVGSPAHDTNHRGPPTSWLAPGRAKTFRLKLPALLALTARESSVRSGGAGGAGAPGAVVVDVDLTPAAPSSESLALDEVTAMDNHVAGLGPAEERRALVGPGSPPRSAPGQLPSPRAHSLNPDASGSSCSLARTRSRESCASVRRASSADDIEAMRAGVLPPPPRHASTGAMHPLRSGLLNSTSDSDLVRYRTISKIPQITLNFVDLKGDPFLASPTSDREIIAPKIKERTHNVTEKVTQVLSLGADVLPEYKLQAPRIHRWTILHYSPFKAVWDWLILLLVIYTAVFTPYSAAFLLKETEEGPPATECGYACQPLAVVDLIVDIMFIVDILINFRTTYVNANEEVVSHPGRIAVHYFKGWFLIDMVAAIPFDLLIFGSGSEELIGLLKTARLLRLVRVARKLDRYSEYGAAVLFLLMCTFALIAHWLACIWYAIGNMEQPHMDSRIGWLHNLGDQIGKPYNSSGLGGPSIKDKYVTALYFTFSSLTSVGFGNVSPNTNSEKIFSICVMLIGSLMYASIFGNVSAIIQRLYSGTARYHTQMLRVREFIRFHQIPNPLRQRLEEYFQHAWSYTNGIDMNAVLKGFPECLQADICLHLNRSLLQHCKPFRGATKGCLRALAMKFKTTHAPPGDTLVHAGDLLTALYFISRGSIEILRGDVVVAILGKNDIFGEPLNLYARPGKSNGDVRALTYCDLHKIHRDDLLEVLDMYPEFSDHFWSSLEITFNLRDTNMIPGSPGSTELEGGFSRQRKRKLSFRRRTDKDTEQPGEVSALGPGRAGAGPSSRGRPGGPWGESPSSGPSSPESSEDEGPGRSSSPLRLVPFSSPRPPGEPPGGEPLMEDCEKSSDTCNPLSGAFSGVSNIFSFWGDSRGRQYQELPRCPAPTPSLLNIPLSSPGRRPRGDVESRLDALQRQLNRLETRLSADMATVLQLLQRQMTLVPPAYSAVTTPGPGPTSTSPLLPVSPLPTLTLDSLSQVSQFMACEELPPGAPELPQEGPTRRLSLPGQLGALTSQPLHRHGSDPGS

SMILES | hERG current change (%, negative = inhibition) at 10uM [%]
O=C(/C=C/c1ccccc1)NCC1(c2ccccc2)CCOCC1 | -9.11
CCOc1ccc(Nc2ccnc3cc(Cl)ccc23)cc1 | -7.97
O=C(NCCN1CCOCC1)c1ccc(Cl)c(Cl)c1 | -2.39
O=C(NC(=S)Nc1ccccc1N1CCN(C(=O)c2ccccc2)CC1)c1cccs1 | 9.73
COC(=O)c1cccc(Nc2ncnc3ccc(C)cc23)c1 | -20.9
O=C1c2ccccc2C(=O)c2c1cccc2N1CCOCC1 | -30.4
CCCN(CCC)CCCNC(=O)c1cc2c(-c3ccc(OC)c(OC)c3)nn(C)c2s1 | -6.94
CCOc1ccc(N2C(=O)/C(=C/c3ccco3)N(C)C2=S)cc1 | -4.46
CCOC(=O)CSc1ccc2nnc(-c3ccncc3)n2n1 | -31.4
COC(/C=C/Nc1ccc(OC)cc1)=C(C#N)C#N | -59.9
CC(NS(=O)(=O)c1ccc(Br)cc1)C(=O)NC1CCCCCC1 (stereo not shown) | 5.35
CCOC(=O)C1=C(O)C(=O)N(c2ccccc2)C1c1cccc([N+](=O)[O-])c1 (stereo not shown) | -26.7
O=C(COc1ccc(Br)cc1)N1CCN(c2ncccn2)CC1 | -83.7
Cc1nc2cc(NC(=O)N3CCC(c4ccccc4)C3)ccc2n1C (stereo not shown) | -52.4
CCOC(=O)c1c(CN2CCCCC2)oc2ccc(OC)cc12.Cl | -58.4
COc1ccc(CCNC(=O)c2c(O)c3ccccc3n(C)c2=O)cc1 | -12.1
O=C(CCSc1ccc(F)cc1)Nc1ccc(-n2cnnn2)cc1 | -26.4
CCOC(=O)CC(=O)CSc1ccc2nnc(-c3ccc(F)cc3)n2n1 | -23.4
O=C(O)CNC(=O)/C(=C/c1cccc([N+](=O)[O-])c1)NC(=O)c1ccco1 | -1.47
Cc1ccc(-c2csc(NC(=O)CSc3nc4ccccc4c(=O)n3CCCN(C)C)n2)cc1 | -35.2
Cc1ccc(-c2noc(CN3CCC(C(N)=O)CC3)n2)cc1 | 21.9
Cc1cc(C)c(S(=O)(=O)Nc2nccs2)c(C)c1 | 0.875

SMILES | hERG current change (%, negative = inhibition) at 10uM [%]
COc1ccc(-c2nnnn2-c2ccccc2OC)cc1 | -9.02
c1ccc2[nH]c(CCCc3nc4ccccc4[nH]3)nc2c1 | -7.32
CN(C)CCN(Cc1cc2cc3c(cc2[nH]c1=O)OCO3)C(=S)NCc1ccco1 | -11.4
CC(C)=CCCC1=CCC2C(=O)NNC(=O)C2C1 (stereo not shown) | 9.53
O=C(O)c1cc([N+](=O)[O-])ccc1N1CCCCC1 | -1.28
Cc1cc(N2CCN(c3cccc(C(F)(F)F)c3)CC2)n2nc(C)nc2n1 | -61.9
COC(=O)c1ccc(/C=N\NC(=O)CC(=O)NCCc2ccccc2)cc1 | 19.8
COc1ccc(-c2cc(C(=O)NCCCn3ccnc3)c3ccccc3n2)c(OC)c1 | -32
CC(=O)Oc1ccc2oc(C)c(C(=O)N3CCOCC3)c2c1 | -8.91
CN(CC(=O)Nc1ccc(Cl)cc1)CC(=O)Nc1cccc2ccccc12 | -2.26
CC1=NNC(=O)C1CC(=O)N/N=C/c1ccc(C)o1 (stereo not shown) | 10.7
Cc1nc(N2CCC(C(N)=O)CC2)c2nnn(Cc3ccccc3)c2n1 | 16.3
CCc1ccc(CN(C)C(=O)C2CCC(=O)N(CCc3ccc(OC)cc3)C2)nc1 (stereo not shown) | -79.9
COc1cc2c(cc1OC)CN(C(=O)COc1ccc(C#N)cc1)CC2 | -63.4
O=C(NCc1cccs1)c1cccn2c(=O)c3sccc3nc12 | -7.79
COCCCN(Cc1ccco1)C(=O)Cn1ncc2c(=O)oc3ccc(C)cc3c21 | -49.6
NC(=O)c1ccc(SCC(=O)OCC(=O)N2CCN(C(=O)c3ccco3)CC2)c([N+](=O)[O-])c1 | 23.3
CN(C)C(CNC(=O)c1cc(S(=O)(=O)N(C)c2ccccc2)ccc1Cl)c1ccccc1 (stereo not shown) | -39.6
O=C(Nc1ccccc1C(F)(F)F)c1ccc(CN2CCC(Cc3ccccc3)CC2)cc1 | -42.4
COc1ccc(CNC(=O)CSc2n[nH]c(N)n2)cc1OC | -77.5
c1ccc(CNCC2COc3ccccc3O2)cc1 (stereo not shown) | 8.17
